Several values for one entry are separate records, joined by “and”; a condition that tells them apart may be missing. Equal values may be shown once. Records with an inconclusive call do not appear. More than one record can exist for a structure, and the calls need not agree. Activity calls are given as the source filed them. How the source made its calls: active means hit-call score of the fitted dose curve at least 0.9, where 1 is the maximum; inconclusive means response in the unintended direction; inactive means score below 0.9.
These compounds were tested against Cellular tumor antigen p53 (Homo sapiens) (UniProt P04637) (assay: TOX21_p53_BLA_p2_ratio: Tox21 HCT-116 p53 Agonism Beta-lactamase Assay, Ratio, Phase 2 (AID 2283592)).
Excerpt: TOX21_p53_BLA_p2 is a cell-based, single-readout assay that uses HCT116, a human intestinal cell line, […] in a 1536-well plate.TOX21_p53_BLA_p2_ratio is an assay readout measuring reporter gene via receptor activity and designed using inducible reporter (beta lactamase induction) detected with GAL4 b-lactamase reporter gene. The signal is derived from the ratio of cleaved (ch2) to uncleaved (ch1) reporter gene substrate used as the measure of target activity.Data from the assay component TOX21_p53_BLA_p2_ratio was analyzed into 1 assay endpoint. This assay endpoint, TOX21_p53_BLA_p2_ratio, was analyzed in the positive analysis fitting direction relative to DMSO as the negative control and baseline of activity. Using a type of inducible reporter, gain-of-signal activity can be used to understand changes in the reporter gene as they relate to the gene TP53. Furthermore, this assay endpoint can be referred to as a primary readout, because this assay has produced multiple assay endpoints and this ratio serves a reporter gene function to understand target activity. To generalize the intended target to other relatable targets, this assay endpoint is annotated to the DNA binding intended target family, where the subfamily is tumor suppressor.
Thawing Method: Place 14 mL of pre-warmed thaw medium into a 15 mL of conical tub. Remove the vial of cells to be thawed from liquid nitrogen and thaw rapidly by placing at 37C in a water bath with gentle agitation for 1-2 minutes. Decontaminate the vial by wiping with 70% ethanol before opening in a biological safety cabinet. Transfer the vial contents drop-wise into 14 mL of thaw medium in a sterile 15-mL conical tub. Centrifuge cells at 900 rpm for 4 minutes and resuspend in thaw medium. Transfer contents to the T75 tissue culture flask containing Thaw Medium and place flask in a humidified 37C/5% CO2 incubator. Switch to growth medium at first passage.Propagation Method: Aspirate medium, rinse once in DPBS, add 0.25% Trypsin/EDTA and swirl to coat the cell evenly. Add an equal volume of Growth Medium to inactivate Trypsin after 2-3 minutes incubation at 37C. Centrifuge cells at 900 rpm for 4 minutes and resuspend in growth medium. Cell should be passage or fed at least twice a week.Assay Protocol: Harvest cells from culture in growth medium and resuspend in assay medium. 2.2 Dispense 4000 cells/5 uL/well into 1536-well black/clear bottom plates using a Multidrop dispenser. After the cells were incubated at 37C for 5 hours, 23 nL of compounds dissolved in DMSO were transferred to the assay plate by a PinTool resulting in a 217-fold dilution. Incubate the plates for 16 hours at 37C, 5% CO2. Add 1 uL of 6X LiveBLAzer FRET B/G (CCF4-AM) Substrate Mixture to each well using a BioRAPTR dispenser and incubate the plates at room temperature for 2 hours. Measure fluorescence intensity at 460 and 530 nm emission and 405 nm excitation by an Envision detector. Data is expressed as the ratio of 460nm/530nm emissions. Add 4 uL of Cell-titer Glo to each well using BioRAPTR and incubate the plates at room temperature for 2 hours. Measure fluorescence intensity by a VewLux plate reader.

Chain of Cellular tumor antigen p53 (Homo sapiens) (P04637 whole entry, looked up, the tested form may be a part): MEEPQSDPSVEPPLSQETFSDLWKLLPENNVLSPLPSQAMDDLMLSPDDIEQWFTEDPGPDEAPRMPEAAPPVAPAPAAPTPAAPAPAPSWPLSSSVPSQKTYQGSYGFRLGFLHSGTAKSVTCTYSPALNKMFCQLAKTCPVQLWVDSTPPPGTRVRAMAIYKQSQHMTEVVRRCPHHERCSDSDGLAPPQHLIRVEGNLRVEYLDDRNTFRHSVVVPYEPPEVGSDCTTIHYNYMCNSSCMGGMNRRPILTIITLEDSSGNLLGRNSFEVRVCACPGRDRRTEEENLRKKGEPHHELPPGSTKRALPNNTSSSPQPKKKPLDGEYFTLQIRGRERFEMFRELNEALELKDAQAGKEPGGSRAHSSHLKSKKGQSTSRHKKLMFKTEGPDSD

| Compound | outcome | AC50 |
| --- | --- | --- |
| CCCCCCC(=O)O | inactive | – |
| Cc1cc(CCN2CCN(c3nsc4ccccc34)CC2)cc2c1NC(=O)CC2(C)C | – | 71.6 µM (active) |
| COc1ccc([N+](=O)[O-])cc1N | inactive | – |
| CC(O)C(=O)O (stereo not given) | inactive | – |
| CCOC(=O)CC(O)(CC(=O)OCC)C(=O)OCC | inactive | – |
| CCCCCCCCCCCCCC[N+](C)(C)C | inactive | 43.8 µM (active) and 11.3 µM (active) |
| CC(C)CCCCCCOC(=O)CCCCC(=O)OCCCCCCC(C)C | inactive | – |
| OC1CCC(C2CCCCC2)CC1 (stereo not given) | inactive | – |
| ClC1=C(Cl)C(Cl)(Cl)C(Cl)=C1Cl | inactive | – |
| Cc1cc(C)c(O)c(C)c1 | inactive | – |
| Cc1ccc(S(=O)(=O)O)c(C)c1 | inactive | – |
| c1ccc2cc3c(ccc4ccccc43)cc2c1 | inactive | – |
| CC(C)(C)c1ccc(O)c(C(C)(C)C)c1 | inactive | – |
| CCCCOCCO | inactive | – |
| C[C@@H]1C[C@H]2[C@@H]3CCC4=CC(=O)C=C[C@]4(C)[C@@]3(F)[C@@H](O)C[C@]2(C)[C@@]1(O)C(=O)COP(=O)(O)O | inactive | – |
| CCc1nn(C2CCCCC2)c2cc(C3(C#N)CCC(C(=O)O)CC3)ccc12 (stereo not given) | – | 46.3 µM (active) |
| Nc1cccc2c(N)cccc12 | inactive | – |
| O=C(O)Cc1cc(I)c(Oc2cc(I)c(O)c(I)c2)c(I)c1 | inactive | – |
| OCCC(F)(F)C(F)(F)C(F)(F)C(F)(F)C(F)(F)C(F)(F)C(F)(F)C(F)(F)F | inactive | – |
| CC(C)(C)CC(C)(C)c1ccc(O)c(-n2nc3ccccc3n2)c1 | inactive | – |

| Compound | outcome | AC50 |
| --- | --- | --- |
| CC(=O)CC(C)(C)O | inactive | – |
| CCCCC(CC)COC(=O)CCCCC(=O)OCc1ccccc1 (stereo not given) | inactive | – |
| c1ccc2c(c1)ccc1ccccc12 | inactive | – |
| CC(=O)NC1(c2cccc(F)c2)CCN(CC[C@@]2(c3ccc(Cl)c(Cl)c3)CN(c3ccccc3)C(=O)CO2)CC1 | – | 71.4 µM (active) |
| CCCOC(=O)c1ccc(O)cc1 | inactive | – |
| COC(=O)CCCCC(=O)OC | inactive | – |
| CC[C@H](C)[C@@H](C(=O)O)n1sc2ccccc2c1=O | inactive | – |
| C=C(C)C(=O)OCCC(F)(F)C(F)(F)C(F)(F)C(F)(F)C(F)(F)C(F)(F)F | inactive | – |
| O=c1c(-c2ccc(O)cc2)coc2cc(O)ccc12 | inactive | – |
| CCCCCCCCCCCCN1CCCC1=O | inactive | – |
| c1ccc2c(c1)Cc1ccccc1-2 | inactive | – |
| CCCCCCCC(=O)O | inactive | – |
| COCC(C)O (stereo not given) | inactive | – |
| NC(=O)N1C(=O)C(C(=O)c2cc(Cl)cs2)c2cc(F)c(Cl)cc21 (stereo not given) | inactive | – |
| CN1CCN(c2ccccc2/C=C2\SCCN(c3ccc(Cl)c(Cl)c3)C2=O)CC1 | inactive | – |
| CCN(CC)CCNc1ccc(CNC=O)c2sc3ccc(OC)cc3c(=O)c12 | – | 10.2 µM (active) |
| CCCCCCCCOC(=O)CCCCCCCCC(=O)OCCCCCCCC | inactive | – |
| CC#C[C@]1(O)CC[C@H]2[C@@H]3CCC4=CC(=O)CCC4=C3[C@@H](c3ccc(N(C)C)cc3)C[C@@]21C | – | 45.2 µM (active) and 19.9 µM (active) |
| CCCOc1sc(C(=O)N2CCC(c3cc(CN)ccc3F)CC2)c(C)c1Br | – | 80.1 µM (active) |
